Measured values: ChEMBL document CHEMBL3988442, “University of Dundee, Small-Polar-MMV Screening Library” (2021)

Target: T1, Aspartate--tRNA(Asp/Asn) ligase (Mycobacterium tuberculosis (strain ATCC 25618 / H37Rv)) (UniProt P9WFW3)
T1 sequence (whole entry): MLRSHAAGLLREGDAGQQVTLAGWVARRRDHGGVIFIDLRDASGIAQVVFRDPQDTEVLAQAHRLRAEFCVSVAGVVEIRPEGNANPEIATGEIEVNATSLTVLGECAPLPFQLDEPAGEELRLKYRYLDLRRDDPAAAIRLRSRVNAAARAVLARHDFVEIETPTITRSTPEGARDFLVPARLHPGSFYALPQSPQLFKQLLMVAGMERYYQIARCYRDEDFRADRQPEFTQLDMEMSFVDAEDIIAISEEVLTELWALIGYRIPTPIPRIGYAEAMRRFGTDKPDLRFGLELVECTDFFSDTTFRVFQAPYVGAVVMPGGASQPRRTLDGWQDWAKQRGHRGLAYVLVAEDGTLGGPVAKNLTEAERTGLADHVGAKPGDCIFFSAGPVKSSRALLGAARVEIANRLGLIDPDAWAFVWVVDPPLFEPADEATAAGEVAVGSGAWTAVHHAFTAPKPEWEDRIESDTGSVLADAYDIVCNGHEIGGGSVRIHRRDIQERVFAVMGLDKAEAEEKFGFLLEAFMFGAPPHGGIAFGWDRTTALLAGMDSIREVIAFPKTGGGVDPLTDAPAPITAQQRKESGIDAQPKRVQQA
Test: Assay for Asp RNA synthetase-1 from Mycobacterium tuberculosis
Type: functional
Design: scale not given: in the data most compounds retested in dose-response had high values
Conditions: 30 µM

SMILES	Percent Effect
Cc1nc(C2CCCN2CC(=O)NCCOc2ccccc2)no1 (centres undefined)	1.81%
Fc1ccccc1-c1noc2c1CN(CC1CC1)CC2	-1.29%
CC(C)CCOCCNC(=O)Nc1cc(C(F)(F)F)c[nH]c1=O	1.4%
Cc1cn2c(n1)CCC(NC(=O)CCC(F)(F)F)C2 (centres undefined)	-0.225%
OC(CN1CCCCCCC1)c1ccc(F)cc1 (centres undefined)	-2.26%
O=C(c1cscn1)N1C[C@H]2CCCC(OCc3cccnc3)[C@H]2C1 (some centres undefined)	6.49%
N#Cc1ccc(C(=O)NCCCNc2ccc(C(F)(F)F)cn2)cc1	-4.52%
CN(CCNC(=O)Nc1ccncc1)C1CCCCC1	1.25%
O=C([C@H]1CCCO1)N1CCc2ncnc(NC3CC3)c2CC1	2.52%
COCc1nc(C(=O)NS(=O)(=O)c2ccc(C)s2)cs1	0.678%
CC(C)c1cc(NC(=O)CN2CCNC(=O)C2)on1	2.59%
O=C(COc1coc(CN2CCCCC2)cc1=O)NCc1ccccc1	10.2%
c1ccc(-c2nc(CN3CCc4c(ncn4C4CC4)C3)cs2)cc1	4.49%
CN(Cc1ccsc1)C(=O)CN1CCOC(Cn2cccn2)C1 (centres undefined)	0.463%
CC(C)N1CCc2c(C#N)c(NCc3ccco3)n3cnnc3c2C1	3.86%
Cn1cc(CN2CC[C@@H]3[C@@H](CCC(=O)N3CCC3=CCCCC3)C2)cn1	0.0912%
CC(=O)N(Cc1ncc(C(C)C)o1)C1CCN(Cc2ncc[nH]2)C1 (centres undefined)	5.3%
COc1ccc(S(=O)(=O)N2CCCC3(CCCN3S(C)(=O)=O)C2)cc1 (centres undefined)	-2.13%
CN(C)C(=O)N1CCN(C(=O)CCc2ccccc2)[C@H]2CS(=O)(=O)C[C@H]21	3.33%
Cc1cnn(C2CCCN(C(=O)CCCOc3cccc(F)c3)C2)c1 (centres undefined)	-4.03%

SMILES	Percent Effect
CN(CC1CCCO1)C1CCN(CCc2ccccn2)CC1 (centres undefined)	3.12%
Cc1cc(CNc2cc(Cl)ccc2Cl)no1	-1.12%
Cc1nnc2n1CCN(Cc1csc(CC(=O)N(C)C)n1)C2	2.24%
COc1ccc(CNC(=O)Nc2cccnc2N2CCCC2)cc1O	0.235%
CN(C)S(=O)(=O)N1CCCC(c2cccc(Cc3ccccc3)n2)C1 (centres undefined)	2.78%
CCc1ncc(CN(C)C(=O)Nc2cccnc2N2CCCC2)s1	2.75%
O=S(=O)(CCN1CCOC(Cn2cccn2)C1)C(F)(F)F (centres undefined)	8.08%
Cc1nnc(N2CCCC3(CN(Cc4ccc(C)s4)CCO3)C2)o1 (centres undefined)	0.479%
Cc1nc(C2CCCN(C(=O)c3sccc3C3CC3)C2)no1 (centres undefined)	-0.613%
O=C(c1cccn2ccnc12)N1CCCN(c2cccnn2)CC1	2.1%
COc1ccc(CC(=O)N2CCCCC2Cn2cccn2)cc1OC (centres undefined)	-2.34%
O=C(NCCCN1CCOCC1)c1cc(-c2ccc3c(c2)CCO3)n[nH]1	-2.27%
CCCc1cc(C(=O)N(C)Cc2cccc3ncccc23)n(C)n1	-1.28%
NC(=O)C1(Cc2ccccc2-c2ccccc2)CCCN(CC2CC2)C1 (centres undefined)	2.13%
O=C(c1ccc2c(c1)CCCC2)N1CCOCC1c1ncon1 (centres undefined)	-2.09%
CN(C(=O)c1cc(Cl)c[nH]1)C1CCN(c2ccccn2)CC1	-6.49%
COCC1CC2(CCN(C(=O)c3cccn3C)CC2)CN1C(C)C (centres undefined)	-3.53%
CN(C)c1cc2c(nn1)CCN(C(=O)C1Cc3ccccc3S1)C2 (centres undefined)	1.89%
CC(C)NC(=O)c1nnn(-c2cccc(C(F)(F)F)c2)c1C1CC1	-2.65%
